# High-throughput results from PubChem.
# CF NFkB block: inhibitors of cystic fibrosis induced NF-kB | KKLEB NF-kB-GFP reporter, PAF-induced, GFP fluorescence overnight | inhibition, % at 5 µM | hit rate 0.86% among 360,000;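 active = at least 50% inhibition at 5 µM, scaled per plate between neutral and stimulator controls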;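 also: PAF is a Pseudomonas aeruginosa culture filtrate used as stimulus; plate controls were PAF-stimulated DMSO wells for no effect and unstimulated DMSO wells for full effect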
# LGR2 inh: inhibitors of bursicon-induced Drosophila LGR2 receptor cAMP signaling. HEK293 LGR2, CRE-luciferase, bursicon-stimulated, 4 h. inhibition, % at 9.99 µM. hit rate 0.35% among 380,000. AID 720647;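 active = drop in luminescence signal, shown as inhibition above about 50% in the replicate tests, limit read from the data, passing the limit was not always enough; inconclusive = probably only some replicates passing the limit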;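 also: agonist challenge used bursicon conditioned medium at about half maximal strength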
# Shn3 inh set2: inhibitors of Schnurri-3 3'UTR reporter in osteoblasts. Clone20 osteoblast Shn3 3'UTR firefly luciferase, 24 h. inhibition, % at 12.5 µM. hit rate 0.52% among 360,000;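 active = mean inhibition of at least 75% with every replicate also reaching 75%; inconclusive = mean inhibition at least 75% but some replicate below; inactive = mean inhibition below 75%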;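 also: 0% = median of neutral control wells and 100% = pilot-screen positive control compound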
# PAX8 inh HTS: inhibitors of PAX8 transcriptional activity in RMG-I cells | hit rate 1.2% among 360,000 | RMG-I TPO-luciferase reporter, SteadyGlo, 24 h | inhibition, % at 12.6 µM | AID 652154;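 active = mean replicate inhibition at least 60% with every replicate also reaching 60%; inconclusive = only one of the two criteria is met; inactive = mean below 60% and not all replicates reaching 60%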;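 also: luciferase light reporting Pax8 driven TPO promoter activity; plate controls were median of neutral control wells for no effect and mitoxantrone controls for full effect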
# KKLEB tox: counter-screen for CF NF-kB inhibitors: cytotoxicity. KKLEB CF airway cells viability, ATPlite luminescence, overnight; stronger effect = lower value; cells stimulated with P. aeruginosa culture filtrate. activity change (cytotoxicity), % at 5 µM. hit rate 0.36% among 360,000. AID 602141;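 active = corrected activity change at or below -50% at 5 µM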
# EWS-Fli block: EWS/Fli transcriptional activity inhibition. AID 651661. hit rate 0.67% among 350,000. inhibition, % at 12.6 µM. A673 NR0B1-luciferase reporter, viability-normalised;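 active = mean inhibition of at least 50% after viability correction, with every replicate also passing that limit; inconclusive = mean reaches 50% but only one of two replicates passes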;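 also: firefly luciferase signal divided by Alamar Blue viability fluorescence both relative to DMSO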
# DNA binder FP: small molecule DNA binding by fluorescence polarization; shares compounds with EWS-Fli block; salmon sperm DNA acridine orange fluorescence polarization; AC35, µM (top dose mostly 68 µM), for inactives: at the highest dose activity change, negative = DNA binding; hit rate 2% among 640;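 active = fitted curve reaches a 35% signal fall AC35 below twice the sample's top valid tested dose, actives reach about 48 µM in these data; inactive = the rest, including activity in the rising direction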;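 also: lower polarization ratio signals compound binding to DNA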
# An asterisk follows results filed as active; ? = inconclusive; · = no result shown; ! = repeats disagree. Most compounds without a hit are left out; they make up all but 2% or so of the library.
SMILES,CF NFkB block,LGR2 inh,Shn3 inh set2,PAX8 inh HTS,KKLEB tox,EWS-Fli block,DNA binder FP
COC(=O)C[C@@H]1CC[C@@H]2[C@@H](COc3ccc(NC(=O)Nc4ccccc4C)cc3C(=O)N2C)O1,·,-5,·,13,·,66*,-13%
O=C(Sc1cccc2cccnc12)c1ccccc1Br,34,-2,99*,100*,13,50*,-1%
COC(=O)C[C@H]1CC[C@H]2[C@@H](COc3ccc(NC(=O)Nc4cccc(Cl)c4)cc3C(=O)N2C)O1,·,-6,·,23,·,60*,5%
Cc1noc(C)c1NC(=O)Nc1cccc2c1O[C@H](CN(C)C(=O)NC(C)C)[C@@H](C)CN([C@@H](C)CO)C2=O,·,-1,·,-24,·,-6,·
O=C(Nc1ccc2c(c1)[C@H]1C[C@H](CC(=O)N3CCc4ccccc4C3)O[C@@H](CO)[C@H]1O2)c1ccc2c(c1)OCO2,·,17,·,10,·,1,·
O=C(Nc1cccnc1)Nc1cccc(F)c1,-2,6,3,-19,-10,-39,·
C(=C\c1ccc(C2[C@H]3CNC[C@@H]2N3Cc2ccccn2)cc1)/c1ccccc1 (some centres undefined),·,-8,·,8,·,59*!,-10%
O=C(COC(=O)c1ccccc1NCCO)NCc1cccs1,2,4,-20,-46,15,-13,·
C[C@H](CO)N1C[C@H](C)[C@@H](CN(C)Cc2cccc(C(=O)O)c2)Oc2ncc(/C=C/c3ccccc3)cc2C1=O,·,8,·,-1,·,-16,·
COc1ccc(CCNc2ccc(S(N)(=O)=O)cn2)cc1,-11,-3,1,-2,-5,-3,·
O=C1C(=O)N(CCS(=O)(=O)c2ccccc2)c2ccc(Cl)cc21,0,1,-7,20,-8,57*,-9%
O=C(C[C@H]1C[C@@H]2c3cc(NS(=O)(=O)c4ccc(F)cc4)ccc3O[C@@H]2[C@H](CO)O1)NCc1ccc(Oc2ccccc2)cc1,·,0,·,34,·,25,·
COC(=O)C[C@@H]1CC[C@@H]2[C@@H](COc3ccc(NC(=O)Nc4cccc(Cl)c4)cc3C(=O)N2C)O1,·,11,·,15,·,77*,14%
CCc1cnc(N2[C@H](C#N)[C@H](c3ccc(C#Cc4ccccc4F)cc3)[C@H]2CO)s1,·,19,·,49,·,53*,-6%
C[C@H](CO)N1C[C@H](C)[C@@H](CN(C)C(=O)Nc2cccc3ccccc23)Oc2ccc(NS(=O)(=O)c3cccs3)cc2C1=O,·,12,·,·,·,13,·
N#C[C@@H]1[C@H](c2ccc(C#Cc3ccccc3F)cc2)[C@@H](CO)N1C(=O)c1cccnc1,·,41,·,47,·,74*,7%
N#C[C@H]1[C@H](c2ccc(C#Cc3ccccc3F)cc2)[C@@H](CO)N1C(=O)C1CCOCC1,·,43,·,75*,·,67*,-9%
N#C[C@H]1N[C@H](CO)[C@H]1c1ccc(C#Cc2ccccc2F)cc1,·,24,·,-30,·,53*,4%
CN1C(=O)c2cc(NC(=O)c3ccc(C(F)(F)F)cc3)ccc2OC[C@@H]2O[C@@H](CC(=O)NC3Cc4ccccc4C3)CC[C@H]21,·,4,·,39,·,54*,0%
CC(C)CN(C(=O)CN1CCCCCC1)c1c(N)n(CC(C)C)c(=O)[nH]c1=O,-3,3,-26,19,-16,-10,·
COc1ccc(C(=O)Nc2cccc(C(=O)N/N=C/c3ccc(OC)cc3OC)c2)cc1,-10,-4,10,40,7,54*,8%
O=C(Cc1nn[nH]n1)c1ccccc1O,16,7,-3,15,-7,68*,-2%
COc1ccc(N=C(NN)c2ccc3ccccc3n2)cc1,-1,·,55,·,-1,72*,-1%
CC(=O)c1ccc(N(C(=O)Cn2nnc3ccccc32)C(C(=O)NCc2ccccc2)c2ccccn2)cc1 (centres undefined),-14,-5,-47,-20,0,62*,-6%
CC(C)(C)C(=O)Cn1ncc(Cl)c(Cl)c1=O,46,·,34,57,-18,75*,-4%
SMILES,CF NFkB block,LGR2 inh,Shn3 inh set2,PAX8 inh HTS,KKLEB tox,EWS-Fli block,DNA binder FP
N#CC1=C(N)SC(N)=C(C#N)C1c1ccnc2ccccc12,-7,·,2,·,3,·,·
COc1ccc(-c2cc(C)no2)cc1S(=O)(=O)N(C)c1cccc(C)c1,37,10,7,7,-9,·,·
C[C@@H]1CN([C@H](C)CO)S(=O)(=O)c2ccc(C#C[C@@H](C)O)cc2O[C@H]1CN(C)Cc1ccc(-c2ccccc2)cc1,·,3,·,?,·,37,·
CCN1[C@@H]2c3ccc(-c4cccnc4)c(=O)n3C[C@H]1[C@H](CO)[C@H]2C(=O)NC1CCCCC1,·,-17,·,-10,·,0,·
CN(C[C@H]1N[C@@H](CO)[C@@H]1c1ccc(C2=CCCC2)cc1)C(=O)c1ccc(F)cc1,·,1,·,108*,·,73*,-14%
OCC1OC(n2ccc3c2ncn2ncnc32)C(O)C1O (centres undefined),68*,-18,9,72*,-57*,71*,-10%
O=c1cc(O)c2sc3nc(-c4ccccc4)cc(C(F)(F)F)c3c2[nH]1,-9,15,20,14,9,·,·
COc1ccc2c(c1OC)C(=O)OC2Nc1nc(-c2ccc([N+](=O)[O-])cc2)cs1 (centres undefined),-8,-11,-13,-35,2,-16,·
CCCCc1c(Cc2ccccc2)ncn1CCc1ccccc1OC,·,37,·,62*,·,55*,-13%
C/C=C/c1ccc2c(c1)O[C@H](CN(C)C(=O)Nc1cccc(F)c1)[C@H](C)CN([C@H](C)CO)S2(=O)=O,·,15,·,13,·,14,·
C[C@@H]1CN([C@@H](C)CO)S(=O)(=O)c2ccc(Br)cc2O[C@@H]1CN(C)C,·,-11,·,·,·,-5,·
CCCNC(=O)N[C@H]1CC[C@@H](CCn2cc(C3CCCC3)nn2)O[C@H]1CO,·,-18,·,2,·,-2,·
CC(C)CN(C(=O)CN1CCOCC1)c1c(N)n(CC(C)C)c(=O)[nH]c1=O,-2,15,-19,9,13,61*,-12%
Cc1ncc(CO)c2cc(S(=O)(=O)c3ccc(F)cc3)c(=O)oc12,15,1,-19,-25,-21,4,·
CCS(=O)(=O)N1CC2(C1)[C@H](c1ccccc1)[C@H](CO)N2C(=O)C1CCCC1,·,-8,·,·,·,7,·
